# SUMO Mot1 rescue – SUMOylation pathway inhibition by Mot1-301 growth rescue; actives 1% (n = 320,000); growth rescue, % at 18.8 µM; S. cerevisiae Mot1-301 growth rescue, ATP luminescence, 38.5C; percent above DMSO median, 100 means doubled;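 active = every valid replicate shows activation above 250% relative to neutral control wells; inactive = the rest, any valid replicate at or below 250%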;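 also: OY570 slx delta 5 strain wells were the positive control but not used for scaling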
# CHT PAM – human CHT allosteric activation. Q9GZV3. CHT-expressing cells, membrane potential dye, choline EC20; hits give high values; LV-AA mutant CHT in HEK293 cells. B-score at 10 µM. actives 0.49% (n = 310,000);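 active = initial fluorescence not abnormally high and integrated response B-score, plate-corrected, over 3 SD above library mean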
# MEKK2wt PB1 HTS – raises or lowers MEK5 binding to wildtype human MEKK2 PB1 domain. binding response (% of control), % at 10 µM. actives 1.1% (n = 290,000). Q9Y2U5. bead flow cytometry, Alexa488-MEK5 binding to MEKK2 WT; actives lie on both sides; in the data active = binding response below about 67% or above about 130%
# MEKK3 PB1 HTS – modulators (inhibitors or enhancers) of MEK5 binding to human MEKK3 PB1 domain; Q99759; AID 1529; binding response (% of control), % at 10 µM; bead-based flow cytometry, Alexa488-MEK5 binding to MEKK3; actives lie on both sides; 0 = blocked by unlabeled MEK5, 100 = vehicle; actives 1.4% (n = 290,000);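 active = binding response more than 3 SD above or below the average of its plate-row segment, actives on both sides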;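 also: Alexa488 bead fluorescence after subtracting the streptavidin-only scavenger bead signal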
# Target sequence (Q99759 whole entry, looked up, the tested form may be a part): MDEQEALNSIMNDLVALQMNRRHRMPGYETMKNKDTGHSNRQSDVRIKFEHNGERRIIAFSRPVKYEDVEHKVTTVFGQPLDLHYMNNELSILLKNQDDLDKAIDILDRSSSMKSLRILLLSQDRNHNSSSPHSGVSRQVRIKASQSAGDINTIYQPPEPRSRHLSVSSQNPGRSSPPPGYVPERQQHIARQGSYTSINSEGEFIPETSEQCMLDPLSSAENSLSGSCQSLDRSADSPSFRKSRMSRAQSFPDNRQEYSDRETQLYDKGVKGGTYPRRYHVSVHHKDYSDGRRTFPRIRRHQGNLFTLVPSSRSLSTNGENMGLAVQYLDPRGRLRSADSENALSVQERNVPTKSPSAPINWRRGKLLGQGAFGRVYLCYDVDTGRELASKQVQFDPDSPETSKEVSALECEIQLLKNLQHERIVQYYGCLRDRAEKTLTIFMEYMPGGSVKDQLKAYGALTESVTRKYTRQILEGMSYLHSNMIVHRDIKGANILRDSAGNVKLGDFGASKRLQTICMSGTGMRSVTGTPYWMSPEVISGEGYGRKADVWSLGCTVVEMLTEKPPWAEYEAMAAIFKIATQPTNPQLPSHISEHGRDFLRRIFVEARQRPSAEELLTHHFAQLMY
# MEKK2 mut-MEK5 – signal of MEK5 binding to mutant human MEKK2 PB1 domain | bead flow cytometry, Alexa488-MEK5 binding to MEKK2 mutant | percent response, % at 10 µM | actives 0.35% (n = 290,000) | AID 1530; in the data active = percent response above about 24%, passing the limit was not always enough
# CHT block – human CHT choline transport inhibition; CHT-expressing cells, membrane potential dye, choline response; hits give low values; actives 0.86% (n = 310,000); B-score at 10 µM;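 active = B-score over 3 SD under the library average, and starting fluorescence ratio not unusually high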;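 also: choline stimulus applied at its EC90 after an EC20 pre-addition; B-score computed on integrated fluorescence ratio after choline addition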
# MEKK2wt confirm – raises or lowers MEK5 binding to wildtype human MEKK2, retest; shares compounds with MEKK3 PB1 HTS; bead flow cytometry, Alexa488-MEK5 binding to MEKK2 WT; actives lie on both sides; binding response (% of control), % at 10 µM; actives 2.4% (n = 5,900); AID 1892; in the data active = binding response below about 16% or above about 210%; inactive = in between
# MEKK2mut-MEK5 – signal of MEK5 binding to mutant human MEKK2, retest | AID 1893 | bead flow cytometry, Alexa488-MEK5 binding to MEKK2 mutant | actives 2% (n = 5,900) | shares compounds with MEKK3 PB1 HTS | percent response, % at 10 µM; in the data active = percent response mostly above about 71%, no sharp cut-off; inactive = mostly below about 38%;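 also: higher means compound restores mutant binding toward wildtype level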
# MEKK3 confirm – confirmation of inhibitors of MEK5 binding to human MEKK3; shares compounds with MEKK3 PB1 HTS; binding response (% of control), % at 10 µM; actives 1.8% (n = 5,900); bead flow cytometry, Alexa488-MEK5 binding to MEKK3; hits give low values;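 active = binding response below 72% of control, or above a set upper limit, though filed actives all read lower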;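 also: 100% = DMSO only wells and 0% = binding blocked by excess unlabeled MEK5; lower values mean stronger disruption of MEK5 binding to MEKK3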
# Starred values were filed as active, the others as inactive; i = inactive; / = not tested or not shown; [ ] = remark or other dose. Sampled rows, rich in hits. Any-hit rate of the full collection: about 4.1%.
SMILES,SUMO Mot1 rescue,CHT PAM,MEKK2wt PB1 HTS,MEKK3 PB1 HTS,MEKK2 mut-MEK5,CHT block,MEKK2wt confirm,MEKK2mut-MEK5,MEKK3 confirm
CCc1ccc(-c2nc(CS(=O)CC(=O)NCc3ccc4c(c3)OCO4)c(C)o2)cc1 (stereo not drawn),-10,i,95,98,2,i,/,/,/
CCN1CCN(c2oc(-c3ccc(OC)cc3)nc2C#N)CC1,493,i,102,98,5,i,/,/,/
CCc1nc(NC(C)C)c2oc3ccccc3c2n1,2,i,110,113,13,i,/,/,/
CN(C)CCCN1C(=O)C(O)=C(C(=O)c2cccs2)C1c1cccc([N+](=O)[O-])c1 (stereo not drawn),4,i,1.0*[inhibitor],2.0*[inhibitor],-84,i,99,1,102
COc1ccccc1OCC(O)CN1CCN(C(=O)c2ccccc2)CC1 (stereo not drawn),-11,i,110,105,4,i,/,/,/
c1ccc(CCNc2ccnc3cc4ccccc4cc23)cc1,/,/,210*,104,97*,/,202,58,103
Cc1cc(NC(=O)c2cccc([N+](=O)[O-])c2)n(-c2ccccc2)n1,-1,i,99,101,1,i,/,/,/
Cc1ccc2nc(N(CCCN(C)C)C(=O)c3ccc4c(c3)CCCC4)sc2c1,-14,i,191*,107,49,i,162,26,107
CCc1ccc(C(=O)CCC(=O)Nc2ccc(OC)c(S(=O)(=O)N3CCCCC3)c2)cc1,-4,/,/,/,/,/,/,/,/
CCOC(=O)CSc1c(-c2ccc(Cl)cc2)[nH]c2ccccc12,12,i,109,155*,8,i,103,-4,97
Cc1ccc(C(=O)N2CCN=C2SCc2ccc([N+](=O)[O-])cc2)cc1C,94,i,82,64*[inhibitor],-4,i,96,-2,98
CCCOc1ccc(C(CC(=O)O)NC(=O)c2ccc3c(c2)OCO3)cc1 (stereo not drawn),5,i,1.0*[inhibitor],2.0*[inhibitor],-42,i,100,-1,96
COc1cc(CN(CCN(C)C)Cc2ccccc2)ccc1OCc1ccccc1,1,i,138*,106,10,i,126,14,106
COc1ccc(NC(=O)CC(c2ccccc2)c2ccco2)cc1 (stereo not drawn),107,i,102,84,4,i,/,/,/
CCC[C@H](CN[C@@H](CNC)[C@H](C)CC)NCCc1cc(C(F)(F)F)cc(C(F)(F)F)c1,-32,i,158*,104,8,i,176,47,110
CC(C)(c1ccccc1)c1ccc(OCCCNCCO)cc1,/,i,145*,108,13,i,134,27,109
COc1ccc(NC(=O)CC(C(=O)O)C(C)c2ccccc2)cc1 (stereo not drawn),32,i,160*,108,29*,i,103,-3,101
COc1ccc(C)cc1NC(=O)COC(=O)c1ccc([N+](=O)[O-])o1,-5,i,92,97,-2,i,/,/,/
CC(Sc1nnc(-c2ccncc2)n1C)C(=O)NCC1CCCO1 (stereo not drawn),-10,i,/,/,/,i,/,/,/
O=C(Nc1cccs1)NC1CCCC1,-14,i,99,100,4,i,/,/,/
CSc1cccc(NC(=S)N2CCC(N(C)C(C)C)CC2)c1,-18,i,63,50*[inhibitor],-12,i,102,-4,101
COc1ccccc1CNC(=O)c1ccc(OCc2c(C)noc2C)c(OC)c1,-18,i,1.0*[inhibitor],2.0*[inhibitor],-42,i,105,1,102
COc1ccc(C2c3c(ncn(Cc4ccco4)c3=N)Oc3ccc4ccccc4c32)cc1 (stereo not drawn),12,i,185*,106,56*,i,190,62,112
Clc1ccc(CNCCCSc2ncccn2)cc1,10,i,108,103,8,i,/,/,/
COc1cc(OC)c(C(=O)NCC(c2cccs2)N(C)C)cc1OC (stereo not drawn),-5,i,100,101,-1,i,/,/,/
SMILES,SUMO Mot1 rescue,CHT PAM,MEKK2wt PB1 HTS,MEKK3 PB1 HTS,MEKK2 mut-MEK5,CHT block,MEKK2wt confirm,MEKK2mut-MEK5,MEKK3 confirm
COc1cccc(OC)c1C(=O)NC(=S)Nc1ccc2c(c1)OCCO2,-10,i,127,141*,2,i,103,3,103
O=C(NCCCN1CCOCC1)C(=O)N/N=C/c1ccccc1,-6,i,106,157*,-1,i,98,-4,100
O=C1c2cccc3c(N4CCCCC4)ccc(c23)C(=O)N1c1ccccn1,2,i,94,96,-2,i,/,/,/
CC(C)(C)NC(=O)COc1ccc(CNCc2cccnc2)cc1,-7,i,71,56*[inhibitor],-10,i,98,-2,101
COC(=O)CCC(=O)OC1(C)C(=O)C=C2C=C(C3CC3)N(CCCCO)C=C2C1=O (stereo not drawn),-1,i,141*,118,2,i,87,-11,84
CCOC(=O)c1c(C)n(C)c2ccc(OCC(O)CN3CCN(C)CC3)cc12 (stereo not drawn),-18,i,125,109,8,i,/,/,/
Cc1ccccc1C(=O)NC(CC(C)C)C(=O)N1CCN(c2ccccc2)CC1 (stereo not drawn),-8,i,102,101,0,i,/,/,/
O=C1N(Cc2cccc(Cl)c2)C[C@@H]2C[C@@H](c3cccc4ncccc34)N3CCC[C@@]123,/,i,92,101,-9,i,/,/,/
CC(C)NC(=O)C(OC(=O)c1ccccc1)C(OC(=O)c1ccccc1)C(=O)O (stereo not drawn),4,i,117,123*,6,i,109,7,104
N#Cc1c2nc3ccccc3nc2n2cc(NC(=O)c3ccc(F)cc3)ccc12,/,/,-1.0*[inhibitor],56*[inhibitor],-5,/,94,8,88
COc1ccc(C2=NOC(Cn3nc(C(=O)NCc4cccc(C(F)(F)F)c4)cc3-c3ccccc3)C2)cc1 (stereo not drawn),6,i,/,/,/,i,/,/,/
